Measurements published in PubChem BioAssay (Tox21).
Values without a mark were called inactive. Records with an inconclusive call do not appear. Where a call stands in place of a potency, no number is given. The source made the active and inactive calls. Unless noted, calls come from the whole dose curve; as a rule, active = well fitted curve in the direction sought with a large enough effect in the repeat runs; inconclusive = weak or mixed curves; inactive = no such curve, though single readings can be large; an effect the other way counts as inactive or inconclusive.

Tests used:
[1] = qHTS assay to identify small molecule antagonists of the glucocorticoid receptor (GR) signaling pathway - cell viability counter screen (AID 720693); note: nearly all actives have a fitted effect of over 55% in size
[2] = qHTS assay for identifying genotoxic compounds that show differential cytotoxicity against isogenic chicken DT40 cell lines with known DNA damage response pathways - wild type cell line (AID 743012); note: nearly all actives have a fitted effect of over 60% in size
In short: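 Viability of DNA repair-proficient chicken DT40 cells was assessed by CellTiter-Glo luminescence following 40 h compound exposure at 37 C/5% CO2.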

[3] = qHTS assay for identifying genotoxic compounds that show differential cytotoxicity against isogenic chicken DT40 cell lines with known DNA damage response pathways - Rev3 mutant cell line (AID 743014); note: nearly all actives have a fitted effect of over 55% in size
[4] = qHTS assay for identifying genotoxic compounds that show differential cytotoxicity against isogenic chicken DT40 cell lines with known DNA damage response pathways - Rad54/Ku70 mutant cell line (AID 743015); note: nearly all actives have a fitted effect of over 60% in size
[5] = qHTS assay to identify small molecule antagonists of the androgen receptor (AR) signaling pathway - cell viability counter screen (AID 743033; note: nearly all actives have a fitted effect of over 45% in size)
[6] = qHTS assay to identify small molecule antagonists of the androgen receptor (AR) signaling pathway using the MDA cell line - cell viability counter screen (AID 743041; note: nearly all actives have a fitted effect of over 45% in size)
In short: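 Viability read by CellTiter-Fluor fluorescence in the same wells as the antagonist screen, added after 15.5 h of a 16 h, 37C exposure. Human breast carcinoma MDA-kb2 AR-luc cells, compounds co-dosed with agonist R1881.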

[7] = qHTS assay to identify small molecule antagonists of the thyroid receptor (TR) signaling pathway - cell viability counter screen (AID 743064); note: nearly all actives have a fitted effect of over 50% in size
In short: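 CellTiter-Fluor readout, 30 min at 37 °C/5% CO2, following 23.5 h incubation of GH3.TRE-Luc cells with test compound and 1 nM T3 (final).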

[8] = qHTS assay to identify small molecule antagonists of the thyroid receptor (TR) signaling pathway (AID 743065); note: series mostly up to about 70 µM; nearly all actives have a fitted effect of over 55% in size
In short: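 Antagonism measured as loss of luciferase signal in GH3 cells stably carrying a TRE-luciferase reporter, co-treated with compound and T3 (1 nM final) for 23.5 h at 37 C. Viability was read in the same well by CellTiter-Fluor.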

[9] = system: thyroid hormone receptor (rat, GH3 cells); test: qHTS assay to identify small molecule agonists of the thyroid receptor (TR) signaling pathway (AID 743066; calls by dose curve)
[10] = biological target: Estrogen receptor (Homo sapiens) (UniProt P03372); test: qHTS assay to identify small molecule antagonists of the estrogen receptor alpha (ER-alpha) signaling pathway (AID 743069; active = well fitted curve in the direction sought with a large enough effect in the signal ratio in the repeat runs, not every such curve was filed as active; the % refers to the signal ratio)
Chain of Estrogen receptor (Homo sapiens) (P03372 whole entry, looked up): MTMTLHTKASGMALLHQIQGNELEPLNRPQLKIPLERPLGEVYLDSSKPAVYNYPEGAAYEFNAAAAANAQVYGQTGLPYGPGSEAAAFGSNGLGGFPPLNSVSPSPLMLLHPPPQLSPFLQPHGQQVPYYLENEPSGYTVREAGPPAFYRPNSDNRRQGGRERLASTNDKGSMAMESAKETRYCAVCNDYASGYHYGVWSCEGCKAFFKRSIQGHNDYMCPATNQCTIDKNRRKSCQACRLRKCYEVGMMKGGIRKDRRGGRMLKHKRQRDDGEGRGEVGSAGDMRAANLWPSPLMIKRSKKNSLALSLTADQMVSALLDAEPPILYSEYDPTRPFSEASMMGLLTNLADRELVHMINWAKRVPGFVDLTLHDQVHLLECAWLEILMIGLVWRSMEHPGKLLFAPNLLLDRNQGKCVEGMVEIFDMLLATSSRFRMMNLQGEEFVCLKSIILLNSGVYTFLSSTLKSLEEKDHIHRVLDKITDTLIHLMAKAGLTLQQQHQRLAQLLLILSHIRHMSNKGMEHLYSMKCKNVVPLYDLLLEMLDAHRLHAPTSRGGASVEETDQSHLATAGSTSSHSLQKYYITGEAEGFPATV
In short: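 Antagonist mode: compounds in DMSO were co-added with 17beta-estradiol to ER-alpha-bla HEK293 cells (2% charcoal-stripped serum) and left 18 h at 37C. Reporter inhibition was measured as FRET fluorescence after 2 h LiveBLAzer substrate at room temperature.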

[11] = qHTS assay to identify small molecule antagonists of the estrogen receptor alpha (ER-alpha) signaling pathway - cell viability counter screen (AID 743074; calls by dose curve;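 note: HEK293 cells carrying ER-alpha-UAS-bla reporter stimulated with 17beta-estradiol; nearly all actives have a fitted effect of over 45% in size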)
[12] = biological target: Estrogen receptor (Homo sapiens) (UniProt P03372); test: qHTS assay to identify small molecule agonists of the estrogen receptor alpha (ER-alpha) signaling pathway (AID 743075; calls by dose curve;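 note: HEK293 GripTite cells with ER-alpha and UAS-driven beta-lactamase reporter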)
[13] = biological target: Estrogen receptor (Homo sapiens) (UniProt P03372); test: qHTS assay to identify small molecule agonists of the estrogen receptor alpha (ER-alpha) signaling pathway using the BG1 cell line (AID 743079); note: nearly all actives have a fitted effect of over 20% in size; note: potency is the fitted concentration of half-maximal effect
[14] = qHTS assay to identify small molecule antagonists of the estrogen receptor alpha (ER-alpha) signaling pathway using the BG1 cell line (AID 743080; calls by dose curve;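 note: BG1 cells stimulated with 17beta-estradiol alongside compound; series mostly up to about 70 µM; nearly all actives have a fitted effect of over 25% in size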)
In short: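 Readout is ONE-Glo luminescence, taken 30 min at room temperature after reagent addition, preceded by a CellTiter-Fluor viability read; BG1-Luc-4E2 cells had received compound and 17beta-estradiol for 21.5 h at 37 C.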

[15] = qHTS assay to identify small molecule antagonists of the estrogen receptor alpha (ER-alpha) signaling pathway using the BG1 cell line - cell viability counter screen (AID 743081);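 note: compound given together with 17beta-estradiol as the ER stimulus; series mostly up to about 70 µM; nearly all actives have a fitted effect of over 45% in size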
[16] = biological target: Aromatase (Homo sapiens) (UniProt P11511); test: qHTS assay to identify aromatase inhibitors (AID 743083); note: series mostly up to about 70 µM; nearly all actives have a fitted effect of over 55% in size
Chain of Aromatase (Homo sapiens) (P11511 whole entry, looked up): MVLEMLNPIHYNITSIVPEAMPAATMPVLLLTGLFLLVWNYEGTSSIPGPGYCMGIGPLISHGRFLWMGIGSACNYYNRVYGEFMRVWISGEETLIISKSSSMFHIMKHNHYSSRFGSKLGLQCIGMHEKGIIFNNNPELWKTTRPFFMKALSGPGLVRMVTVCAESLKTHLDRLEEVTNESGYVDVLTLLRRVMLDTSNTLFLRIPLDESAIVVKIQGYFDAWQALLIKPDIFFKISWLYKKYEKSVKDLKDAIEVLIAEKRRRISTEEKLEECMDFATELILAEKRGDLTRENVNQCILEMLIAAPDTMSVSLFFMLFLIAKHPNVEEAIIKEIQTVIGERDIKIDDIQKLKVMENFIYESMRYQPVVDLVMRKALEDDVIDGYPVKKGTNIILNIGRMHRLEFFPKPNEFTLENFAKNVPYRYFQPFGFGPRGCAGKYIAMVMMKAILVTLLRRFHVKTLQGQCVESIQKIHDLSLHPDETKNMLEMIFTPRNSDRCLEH

[17] = qHTS assay to identify aromatase inhibitors - cell viability counter screen (AID 743084)
[18] = biological target: Androgen receptor (Homo sapiens) (UniProt P10275); test: qHTS assay to identify small molecule agonists of the androgen receptor (AR) signaling pathway (AID 743036; active = well fitted activation curve with a large enough effect in the signal ratio in the repeat runs, with a control signal flat, not every such curve was filed as active; the % refers to the signal ratio)
Chain of Androgen receptor (Homo sapiens) (P10275 whole entry, looked up): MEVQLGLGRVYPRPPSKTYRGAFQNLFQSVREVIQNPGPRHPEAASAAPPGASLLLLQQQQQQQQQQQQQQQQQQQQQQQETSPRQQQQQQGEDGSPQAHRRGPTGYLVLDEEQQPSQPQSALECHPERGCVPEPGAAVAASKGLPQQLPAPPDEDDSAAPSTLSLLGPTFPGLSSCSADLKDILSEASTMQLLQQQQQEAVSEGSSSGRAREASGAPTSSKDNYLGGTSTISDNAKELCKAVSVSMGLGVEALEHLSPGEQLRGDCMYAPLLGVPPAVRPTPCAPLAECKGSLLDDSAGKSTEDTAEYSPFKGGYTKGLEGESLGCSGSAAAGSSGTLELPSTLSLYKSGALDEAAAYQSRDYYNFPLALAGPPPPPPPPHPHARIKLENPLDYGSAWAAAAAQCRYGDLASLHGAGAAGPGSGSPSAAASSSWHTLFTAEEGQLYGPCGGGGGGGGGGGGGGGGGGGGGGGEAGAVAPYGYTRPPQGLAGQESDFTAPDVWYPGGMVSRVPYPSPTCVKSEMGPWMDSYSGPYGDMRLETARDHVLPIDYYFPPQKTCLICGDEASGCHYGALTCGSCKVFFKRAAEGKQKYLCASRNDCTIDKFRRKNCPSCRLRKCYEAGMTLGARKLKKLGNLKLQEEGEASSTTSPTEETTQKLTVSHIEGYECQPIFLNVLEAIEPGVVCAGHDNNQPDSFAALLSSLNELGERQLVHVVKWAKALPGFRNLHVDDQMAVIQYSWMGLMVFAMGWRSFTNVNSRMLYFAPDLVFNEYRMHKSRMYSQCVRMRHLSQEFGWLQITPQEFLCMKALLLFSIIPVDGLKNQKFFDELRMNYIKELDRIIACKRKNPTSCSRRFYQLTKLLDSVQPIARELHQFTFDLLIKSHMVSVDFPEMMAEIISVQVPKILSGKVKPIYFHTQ
In short: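 Following a 4 h settling period, AR-UAS-bla HEK293 cells were dosed with compounds for 16 h at 37C. A 2 h room-temperature incubation with LiveBLAzer B/G FRET substrate preceded the fluorescence measurement.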

[19] = biological target: Androgen receptor (Homo sapiens) (UniProt P10275); test: qHTS assay to identify small molecule agonists of the androgen receptor (AR) signaling pathway using the MDA cell line (AID 743040; note: nearly all actives have a fitted effect of over 20% in size)
In short: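 Luciferase agonist assay: 16 h compound exposure at 37C without CO2 in MDA-kb2 AR-luc cells, whose MMTV promoter responds to both AR and GR. Luminescence measured after 30 min room-temperature incubation with ONE-Glo.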

[20] = biological target: Androgen receptor (Homo sapiens) (UniProt P10275); test: qHTS assay to identify small molecule antagonists of the androgen receptor (AR) signaling pathway using the MDA cell line (AID 743042; note: nearly all actives have a fitted effect of over 55% in size)
In short: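 Antagonist mode: compounds plus R1881 agonist added to MDA-kb2 AR-luc cells, incubated 16 h at 37C. Luciferase reporter luminescence quantified, with multiplexed CellTiter-Fluor readout for cell viability.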

In the case of `Cc1ccc(N(CCO)CCO)cc1`, the Potency [1] is reported as “inactive”, the Potency [2] is reported as “inactive” and the Potency [3] is reported as “inactive”. For the same compound, the Potency [4] was “inactive”, the Potency [5] was “inactive” and the Potency [6] was “inactive”. The Potency [7] was “inactive”, the Potency [8] was “inactive” and the Potency [9] was “inactive”. For the same compound, the Potency [10] was “inactive”, the Potency [11] was “inactive” and the Potency [12] was “inactive”. For the same compound, the Potency [13] was “inactive”, the Potency [14] was “inactive” and the Potency [15] was “inactive”. The Potency [16] was “inactive” and the Potency [17] was “inactive”.

In the case of `CC(=O)c1ccc[nH]1`, the Potency [1] is reported as “inactive”, the Potency [2] is reported as “inactive” and the Potency [3] is reported as “inactive”. The Potency [4] was “inactive”, the Potency [5] was “inactive” and the outcome [18] was “inactive”. For the same compound, the Potency [19] was “inactive”, the Potency [6] was “inactive” and the Potency [20] was “inactive”. For the same compound, the Potency [8] was “inactive”, the Potency [9] was “inactive” and the Potency [10] was “inactive”. The Potency [11] was “inactive”, the Potency [12] was “inactive” and the Potency [13] was “inactive”. For the same compound, the Potency [14] was “inactive”, the Potency [15] was “inactive” and the Potency [16] was “inactive”. The Potency [17] was “inactive”.

With `CCC(Cl)CC(Cl)C(Cl)C(Cl)C(Cl)C(C)Cl` (centres undefined) the Potency [1] was “inactive”, the Potency [2] was “inactive” and the Potency [3] was “inactive”. For the same compound, the Potency [4] was “inactive”, the Potency [5] was “inactive” and the Potency [19] was “inactive”. For the same compound, the Potency [6] was “inactive”, the Potency [20] was “inactive” and the Potency [8] was “inactive”. The activity, negative = inhibition [10] was 21.9% [at 15 µM], the activity, negative = cytotoxicity [11] was -22.7% [at 15 µM] and the activation [12] was 3.15% [at 14.9 µM]. For the same compound, the Potency [13] was 594 nM (active), the Potency [15] was “inactive” and the Potency [16] was “inactive”. For the same compound, the Potency [17] was “inactive”.

With `CC1CCCC(=O)C1=O` (centres undefined) the Potency [1] was “inactive”, the Potency [2] was “inactive” and the Potency [3] was “inactive”. The Potency [4] was “inactive”, the Potency [5] was “inactive” and the outcome [18] was “inactive”. The Potency [19] was “inactive”, the Potency [6] was “inactive” and the Potency [20] was “inactive”. For the same compound, the Potency [7] was “inactive”, the Potency [8] was “inactive” and the Potency [9] was “inactive”. For the same compound, the Potency [10] was “inactive”, the Potency [11] was “inactive” and the Potency [12] was “inactive”. The Potency [13] was “inactive”, the Potency [14] was “inactive” and the Potency [15] was “inactive”. For the same compound, the Potency [16] was “inactive” and the Potency [17] was “inactive”.

For `CC(C)(C)NCC(O)COc1cccc2c1C[C@H](O)[C@H](O)C2` (some centres undefined), the Potency [1] was “inactive”, the Potency [2] was “inactive” and the Potency [3] was “inactive”. For the same compound, the Potency [4] was “inactive”, the Potency [5] was “inactive” and the Potency [6] was “inactive”. The Potency [7] was “inactive”, the Potency [8] was “inactive” and the Potency [9] was “inactive”. For the same compound, the Potency [10] was “inactive”, the Potency [11] was “inactive” and the Potency [12] was “inactive”. For the same compound, the Potency [13] was “inactive”, the Potency [14] was “inactive” and the Potency [15] was “inactive”. The Potency [16] was “inactive” and the Potency [17] was “inactive”.

In the case of `C/C(C=O)=C\c1ccccc1`, the Potency [1] is reported as “inactive”, the Potency [2] is reported as “inactive” and the Potency [3] is reported as “inactive”. For the same compound, the Potency [4] was “inactive”, the Potency [5] was “inactive” and the Potency [6] was “inactive”. For the same compound, the Potency [7] was “inactive”, the Potency [8] was “inactive” and the Potency [9] was “inactive”. For the same compound, the Potency [10] was “inactive”, the Potency [11] was “inactive” and the Potency [12] was “inactive”. The Potency [13] was “inactive”, the Potency [15] was “inactive” and the Potency [16] was “inactive”. For the same compound, the Potency [17] was “inactive”.

With `O=C(O)CCS` the Potency [1] was “inactive”, the Potency [2] was “inactive” and the Potency [3] was “inactive”. The Potency [4] was “inactive”, the Potency [5] was “inactive” and the Potency [6] was “inactive”. For the same compound, the Potency [7] was “inactive”, the Potency [8] was “inactive” and the Potency [9] was “inactive”. For the same compound, the Potency [10] was “inactive”, the Potency [11] was “inactive” and the Potency [12] was “inactive”. For the same compound, the Potency [13] was “inactive”, the Potency [14] was “inactive” and the Potency [15] was “inactive”. For the same compound, the Potency [16] was “inactive” and the Potency [17] was “inactive”.

In the case of `c1ccc2sc(SSc3nc4ccccc4s3)nc2c1`, the Potency [1] is reported as “inactive”, the Potency [2] is reported as “inactive” and the Potency [3] is reported as “inactive”. For the same compound, the Potency [4] was “inactive”, the Potency [5] was “inactive” and the Potency [6] was “inactive”. The Potency [7] was “inactive”, the Potency [8] was “inactive” and the Potency [9] was “inactive”. The Potency [10] was “inactive”, the Potency [11] was “inactive” and the Potency [12] was “inactive”. The Potency [13] was “inactive”, the Potency [14] was “inactive” and the Potency [15] was “inactive”. The Potency [16] was “inactive” and the Potency [17] was “inactive”.
